The whole screen tested about 3,600 compounds, of which about 900 (25%) were called active. Only a sample is shown. Entries with a potency or affinity are not part of this list. Unmarked numbers belong to inactive results. The rule behind the calls is not given here.

What is called inhibition is the drop in the measured response relative to a control, in per cent.

The assay addresses Protein Tat (Human immunodeficiency virus type 1 group M subtype B (isolate HXB2)) (UniProt P04608). The assay is described as follows: HIV-1 Tat–TAR interaction blockers – biochemical, fluorescence polarization, FAM-labeled TAR RNA, counter-screen for Vif-APOBEC3G degradation inhibitor project, dose response (AID 1117361). The note with it: Tat-TAR RNA binding; series mostly up to 100 µM; inhibition: at the top concentration. A general note: Fluorescence polarisation rises when a labelled molecule tumbles more slowly, as on binding a larger partner.
In the case of `Nc1ccc(Sc2cc(Cl)nc(N)n2)cc1`, the “inhibition” value is 4.05%.
On the same count and under the same terms, next, `O=C(Cn1ccc([N+](=O)[O-])n1)N1CCCc2ccccc21`: 2.03%.
`O=C(CSc1nc(N2CCCCC2)nc(N2CCCCC2)n1)N1CCc2ccccc21`: the molecule was classed as inactive.
On to `CCCCNC(=O)CN1C(=O)CSc2ccc(S(=O)(=O)N3CCOCC3)cc21`, for which the outcome was inactive.
On to `CO/N=C/C(=N\Nc1ccc(OC)cc1)C(=O)c1ccc(OC)cc1`, for which the “inhibition” value is 5.46%.
Take `COc1ccc(C(=O)C2CCCN(C(=O)c3cnsn3)C2)c(C)c1` (stereo not drawn): the call was inactive.
For `CC(=O)c1ccc(-c2nnc(CCC(=O)N(C)Cc3c(C)nc4ccccn34)o2)s1`, the “inhibition” value was 4.95%.
In the case of `CN(C(=O)CSc1ncnc2sccc12)C1CCCCC1`, the outcome was inactive.
Turning to `O=C(/C=C/c1ccccc1)NC(NC(=S)Nc1cc(Cl)ccc1Cl)C(Cl)(Cl)Cl` (stereo not drawn), the call was inactive.
As to `O=C(O)c1cccc(NCc2ccncc2)c1`, the “inhibition” value is 20.9%.
With `COC(=O)c1ccc(NC(=O)COc2cccc(-n3cnnn3)c2)cc1`, the “inhibition” value was 6.35%.
In the case of `COC(=O)c1cccc(NC(=O)c2cccc(OC)c2)c1`, the “inhibition” value is 4.05%.
`CC(=O)Nc1ccc2c(c1)Cc1cc(N3C(=O)C=CC3=O)ccc1-2`: the result was inactive.
As for `CCOc1ccc(C2=[N+]([O-])C(C)(C)N(O)C2(C)C)cc1`, the “inhibition” value was 3.41%.
As to `CCCCn1nnc(NC(=O)c2ccc(-c3cccc(Cl)c3)o2)n1`, the “inhibition” value is 0.68%.
As for `CC1(C)CC(=O)c2cc(OCC(=O)NCc3cccnc3)ccc2O1`, the “inhibition” value was 8.11%.
As to `CCOC(=O)/C(=C\c1ccccc1)NC(=O)c1ccccc1`, the molecule was called inactive.
Consider `CCOC(=O)/C(=C/c1c2ccccc2cc2ccccc12)NC(=O)c1ccccc1`, for which the “inhibition” value is 3.38%.
Same read-out and setting: to `COc1ccc(S(=O)(=O)NCc2ccccn2)cc1` belongs 4.05%; to `Cc1cccc(C)c1NS(=O)(=O)c1c(C)[nH]c(=O)[nH]c1=O`, 6.14%.
With `COc1ccc(CNc2ncnc(N)n2)cc1`, the “inhibition” value was 5.41%.
`CC(C)CC(NC(=O)CCl)c1ccccc1` (stereo not drawn): the result was inactive.
In the case of `CCCC(=O)Nc1ccccc1NC(C)=O`, the “inhibition” value was 4.05%.
Take `CCOC(=O)c1ccc(NC(=O)CSc2nnc(Cc3cccs3)n2C)cc1`: the “inhibition” value is 4.77%.
For the molecule `CCN(CC)C(=O)CSCC(=O)Nc1ccccc1`, the “inhibition” value is 2.03%.
Take `O=C(c1c(F)cccc1F)N(Cc1ccccn1)C1CCCC1`: the result was inactive.
`O=C(CCn1c(=O)c2ccccc2n(CC(=O)NCCC2=CCCCC2)c1=O)NCc1ccco1`: the “inhibition” value was 16.4%.
The same measure, in the same setting: to `O=C(NCCc1ccc(Cl)cc1)C1CCN(C(=O)c2sccc2-n2cccc2)CC1` belongs 10.2%.
On to `COc1cc(C(O)P(=O)(OCC(C)C)OCC(C)C)cc(OC)c1OC` (stereo not drawn), for which the molecule was called inactive.
`Cc1ccc(CNC(=O)C2c3ccccc3C(=O)N3CCc4ccccc4C23)o1` (stereo not drawn): the “inhibition” value was 10.9%.
Turning to `CN1CCN(C(=O)c2ccc(N(C)S(=O)(=O)c3cccs3)cc2)CC1`, the result was inactive.
With `Cc1ccc(CSC2=Nc3sccc3C3=NC(=O)CN23)cc1`, the “inhibition” value is 25.9%.
As to `COCC(=O)NCCc1nc2ccccc2[nH]1`, the “inhibition” value was 2.03%.
With `COCCn1c(N2CCN(c3ccc(OC)cc3)CC2)nc2c1c(=O)[nH]c(=O)n2C`, the result was inactive.
Turning to `CCn1c(=N)n(CC(=O)c2ccc(OC)cc2)c2ccccc21`, the molecule was classed as inactive.
As to `CCCn1c(NC(=O)c2ccco2)nc2ccccc21`, the outcome was inactive.
Turning to `CC(=O)c1sc(NC(=O)C2CCN(C(=O)c3ccccc3C)CC2)nc1-c1ccccc1`, the “inhibition” value is 19%.
On to `COc1ccc2oc(C(F)(F)C(F)(F)F)cc(=O)c2c1`, for which the “inhibition” value is 8.87%.
Turning to `O=C(CN1CCC(NC(=O)c2cccc(F)c2)CC1)NCc1ccccc1F`, the “inhibition” value is 13.6%.
Take `CCN(CC)C(=O)CN1C(=O)C2(NC(=O)c3ccccc3N2)c2ccccc21` (stereo not drawn): the molecule was called inactive.
For `Cc1ccc(OC(=O)COc2ccccc2)c(-n2nc3ccccc3n2)c1`, the “inhibition” value was 1.36%.
In the case of `O=C(NCc1ccncc1)c1ccc(Cn2cc(C(F)(F)F)ccc2=O)cc1`, the outcome was inactive.
`CCc1ccc(NS(=O)(=O)c2cccs2)cc1`: the “inhibition” value is 8.11%.
`CC(OC(=O)c1cccs1)C(=O)NCc1ccco1` (stereo not drawn): the “inhibition” value was 3.38%.
For the molecule `COc1cccc(-c2nnc(SCC(=O)OC(C)C)n2N)c1`, the “inhibition” value is 1.35%.
With `O=C(c1ccco1)N(Cc1ccc([N+](=O)[O-])cc1)c1ccc(Cl)cc1`, the outcome was inactive.
The same measure, in the same setting: next, `O=C(c1ccco1)N(Cc1ccco1)c1ccc(O)cc1`: “inactive”; `O=C(Cn1ncc(Cl)c(Cl)c1=O)c1ccc2c(c1)OCCO2`: “inactive”.
Consider `CCCCCCC(=O)N(O)C1CC(=O)N(c2ccc(Br)cc2)C1=O` (stereo not drawn), for which the “inhibition” value is 9.55%.
Still for that read-out and setting: to `Nc1nc(SCC(=O)OCc2ccccc2)[nH]c(=O)c1NC(=O)c1ccco1` belongs 0.68%.
Turning to `NS(=O)(=O)c1ccc(CCNC2CC(=O)N(Cc3ccccc3)C2=O)cc1` (stereo not drawn), the result was inactive.
As for `COc1cc(N2C(=O)C=CC2=O)ccc1N1C(=O)C=CC1=O`, the “inhibition” value is 9.02%.
Take `COc1ccc(Nc2ncc(F)c(N3CCOCC3)n2)cc1`: the result was inactive.
In the case of `CCNC(=O)CC1C(=O)N(c2ccc(C)cc2)C(=O)N1CCc1ccc(OC)c(OC)c1` (stereo not drawn), the “inhibition” value was 6.82%.
`O=C1CC(Nc2ccc(N3CCOCC3)cc2)C(=O)N1CCc1ccccc1` (stereo not drawn): the molecule was called inactive.
`COc1ccc(CCN2C(=O)c3cccnc3C2=O)cc1OC`: the “inhibition” value was 4.09%.
On to `O=S(=O)(N1CCCCC1)N1CCN(c2ccccc2F)CC1`, for which the “inhibition” value was 7.43%.
As to `CN1CCN(/C=C(\C#N)S(=O)(=O)c2ccc(Cl)cc2)CC1`, the “inhibition” value is 25.6%.
`S=C(NCc1ccccn1)Nc1ccc(Cl)c(Cl)c1`: the result was inactive.
Regarding `O=C(NCc1ccc(F)cc1)C1CCC(CNc2c(N3CCCCC3)c(=O)c2=O)CC1` (stereo not drawn), the molecule was classed as inactive.
For the molecule `Cc1cc(C)cc(N(CC(=O)NCc2cccnc2)S(C)(=O)=O)c1`, the “inhibition” value was 14.2%.
Regarding `CCSc1nnc(NC(=O)c2cccc3ccccc23)s1`, the “inhibition” value is 5.41%.
As for `Cc1ccc(C(C)C)c(OCCN(C)C)c1`, the “inhibition” value is 0.68%.
Regarding `Cc1cc(C)cc(CC2CC(=O)N(c3ccc4c(c3)OCCO4)C2=O)c1` (stereo not drawn), the outcome was inactive.
Same read-out and setting: to `COc1ccc(C2OC(=O)CC2C(=O)N2CCN(c3cc(Cl)ccc3C)CC2)cc1OC` (stereo not drawn) belongs “inactive”.
`CCOC(=O)C(C#N)(Cc1ccc2ccccc2n1)Cc1ccc2ccccc2n1`: the “inhibition” value is 1.67%.
For `Cc1ccccc1NS(=O)(=O)c1ccc2[nH]cc(C(=O)N(C)Cc3ccco3)c(=O)c2c1`, the molecule was called inactive.
Consider `CC1CCCCN1CCCNC(=O)C1CCN(c2nc3ccccc3o2)CC1` (stereo not drawn), for which the “inhibition” value was 2.7%.
`O=C(Nc1ccc(COc2ccccc2)cc1)Oc1ccccc1N1CCOCC1`: the call was inactive.
Regarding `CCOc1ccc(Cl)cc1S(=O)(=O)N1CCN(c2ccc(F)cc2)CC1`, the “inhibition” value was 10.8%.
Take `CCN(CC)c1ccc(NC(=O)c2ccco2)cc1`: the molecule was classed as inactive.
As for `O=C1CC(NCc2ccco2)C(=O)N1CCc1ccccc1` (stereo not drawn), the “inhibition” value is 2.34%.
Still for that read-out and setting: to `COc1ccccc1CNCC(=O)Nc1ccc(N2CCOCC2)cc1` belongs 6.6%.
Regarding `COc1ccccc1N1C(=O)CC(Sc2nccc(C)n2)C1=O` (stereo not drawn), the “inhibition” value is 7.5%.
Regarding `O=C(CSc1ccc(Cl)cc1)c1ccco1`, the call was inactive.
On to `O=[N+]([O-])c1ccc(-c2c[nH]c(=S)[nH]2)cc1`, for which the “inhibition” value is 27.2%.
Same read-out and setting: next, `CC1(C)OC(=O)C(=CNC(Cc2c[nH]c3ccccc23)C(=O)O)C(=O)O1` (stereo not drawn): 2.05%; `CC(C)(C)c1ccc(OCC(=O)NCCN2CCCC2)cc1`: 7.43%.
In the case of `Cc1ccc(S(=O)(=O)N2CCOCC2)cc1C(=O)Nc1nc2ccccc2[nH]1`, the “inhibition” value was 15.7%.
On to `CC(NC(=O)c1ccco1)C1CCCO1` (stereo not drawn), for which the outcome was inactive.
`CC1(C)Cc2c(cnn2-c2ccccc2)C(NC(=O)CCCN2CCCCC2=O)C1` (stereo not drawn): the result was inactive.
Turning to `O=S(=O)(NCc1cn2ccsc2n1)c1cccs1`, the “inhibition” value is 0.68%.
Turning to `Nc1cccc2c1C(=O)N(C(=O)/C=C/c1cccc(Br)c1)C2=O`, the “inhibition” value was 19%.
Regarding `COc1ccc(NC(=O)O/N=C/c2ccccc2Cl)cc1`, the “inhibition” value was 3.3%.
As to `Cc1ccc(OCC(=O)NNC(=O)CCc2ccccc2)cc1`, the molecule was called inactive.
Turning to `Cc1ccc(S(=O)(=O)N/N=C/c2ccc(OCC(=O)Nc3ccccc3Cl)cc2)cc1`, the “inhibition” value is 7.43%.
`COc1ccc(OC)c(NC(=O)CCN2CCC(C)CC2)c1`: the “inhibition” value was 14.2%.
In the case of `COc1ccccc1N(C)S(=O)(=O)c1ccc(C(=O)NC(C)(C)C)cc1`, the call was inactive.
Take `Cc1ccn(C(=O)c2cc3ccccc3oc2=O)n1`: the “inhibition” value is 0.68%.
As to `COc1ccc(-n2ncc3c(N4CCC(C(N)=O)CC4)ncnc32)cc1`, the outcome was inactive.
In the case of `CCCn1c(SCC(=O)c2cc(C)ccc2C)n[nH]c1=O`, the “inhibition” value is 12.8%.
For the molecule `CCOc1ccc(-n2c(SCC(N)=O)nnc2-c2cccnc2)cc1`, the “inhibition” value was 9.9%.
Take `Cc1cccc(-n2c(=O)cc(N3CCN(c4ccc(F)cc4)CC3)[nH]c2=O)c1`: the molecule was called inactive.
Regarding `Cc1ccc(C)c(-n2c(SCC(N)=O)nnc2-c2ccccn2)c1`, the “inhibition” value was 9.46%.
Take `CCOC(=O)CSc1nnc(CNC(=O)c2ccccc2OC)n1-c1ccc(OC)cc1`: the “inhibition” value is 4.09%.
`S=C1NC2(CCCCCC2)N=C1c1ccccc1`: the molecule was classed as inactive.
With `Cc1ccc(C)c(/C(O)=C2/C(=O)C(=O)N(CCN3CCOCC3)C2c2ccco2)c1` (stereo not drawn), the “inhibition” value was 10.3%.
Same read-out and setting: next, `COc1ccc(OC)c(NC(=O)CC2C(=O)NCCN2C(=O)Nc2cccc(Cl)c2)c1` (stereo not drawn): 23.1%.
With `Cc1ccnc(N2CCC(C(=O)NNC(=O)c3ccccc3C)CC2)n1`, the molecule was called inactive.
Still for that read-out and setting: to `O=C(O)C1CCN(S(=O)(=O)/C=C/c2ccccc2)CC1` belongs “inactive”.
For the molecule `CCn1c(CNC(=O)Cc2ccc(OC)cc2)nnc1SCC(=O)Nc1ccc(C(=O)O)cc1`, the “inhibition” value was 5.77%.
As for `Cc1nn(C(=O)c2cccnc2)c(C)c1C`, the “inhibition” value was 6.08%.
Consider `COC(=O)Cc1c(C)nc2nc(-c3cccnc3)[nH]n2c1=O`, for which the call was inactive.
`O=C(NCc1ccco1)C1CCCN(S(=O)(=O)c2cccc3nsnc23)C1` (stereo not drawn): the “inhibition” value was 4.05%.
For the molecule `COc1cc(/C=C(\C#N)c2nc3ccccc3[nH]2)c([N+](=O)[O-])cc1OCc1ccccc1`, the “inhibition” value was 16.2%.
For `c1ccc(SCc2nc3ccccc3[nH]2)cc1`, the call was inactive.
Take `CC1(C)C2CCC1(CS(=O)(=O)Nc1cccc(S(N)(=O)=O)c1)C(=O)C2` (stereo not drawn): the “inhibition” value was 3.3%.
Take `COc1ccc(N2CCN(C(=O)c3c(-c4ccccc4)noc3C)CC2)cc1`: the “inhibition” value is 13%.
As to `COc1ccc(NC(=O)c2c(OC)cccc2OC)c(OC)c1`, the outcome was inactive.
With `COc1ccc(OC)c(NC(=O)NCc2ccc(F)cc2)c1`, the “inhibition” value was 12.2%.
Consider `Cn1nc(CC(=O)NCCN2C(=O)CSC2=O)c2ccccc2c1=O`, for which the “inhibition” value is 5.46%.
Turning to `CCOc1ccc(-n2c(SCC(=O)Nc3cc(C)on3)nnc2-c2c[nH]c3ccccc23)cc1`, the “inhibition” value was 25.1%.
Regarding `COc1cccc(NC(=O)Nc2nnc(N3C(C)CCCC3C)s2)c1` (stereo not drawn), the outcome was inactive.

The values are drawn from PubChem BioAssay AID1117361 (Southern Research Institute, 2015).
